Hits are enriched below; roughly 6.1% of the tested compounds scored in any of these assays.
D1 antagonist: Antagonist of Human D 1 Dopamine Receptor: qHTS; hit rate 3.2% among 360,000; activity change, negative = inhibition, % at 10 µM; HEK293 TREx D1 cells, calcium flux, dopamine EC80; stronger effect = lower value; D(1A) dopamine receptor (Homo sapiens), P21728; AID 504652, 2011; in the data active means activity change below about -30%
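Inducible Hek293 Trex D1 cells (tetracycline, overnight, 30 C). Calcium dye 30–90 min RT. Antagonist mode: EC80 dopamine added after 180 s compound read.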
D3 ag: qHTS of D3 Dopamine Receptor Agonist: qHTS | D(3) dopamine receptor (Homo sapiens), P35462 | D3R DiscoveRx beta-arrestin cells, luminescence, 90 min | max activation, % | hit rate 0.58% among 410,000 | AID 652048, 2013; in the data active means max activation above about 30%
Target sequence (P35462 whole entry, looked up): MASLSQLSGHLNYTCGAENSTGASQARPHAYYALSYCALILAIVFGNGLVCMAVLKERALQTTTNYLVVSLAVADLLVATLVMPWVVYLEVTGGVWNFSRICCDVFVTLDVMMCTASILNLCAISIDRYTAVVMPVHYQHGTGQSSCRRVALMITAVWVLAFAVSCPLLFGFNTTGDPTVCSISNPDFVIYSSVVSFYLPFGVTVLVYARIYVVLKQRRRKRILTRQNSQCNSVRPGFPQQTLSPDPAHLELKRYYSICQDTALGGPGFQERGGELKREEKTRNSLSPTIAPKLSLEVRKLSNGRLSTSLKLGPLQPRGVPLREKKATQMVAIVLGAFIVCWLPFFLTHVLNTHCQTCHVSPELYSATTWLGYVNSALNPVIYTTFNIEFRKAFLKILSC
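Agonist-mode cell screen: cells plated at 1500/well and incubated overnight at 37 °C, then exposed to library compounds for 90 min at 37 °C. Detection reagent was added for 30–60 min at room temperature, and luminescence was read.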
ERG Ets-DNA blk: qHTS for Small Molecule Inhibitors of the ERG Ets/DNA interaction. fluorescence polarization, His-ERG Ets domain / labelled DNA. Potency, µM (titrated, usually from 76.9 µM), actives largely listed as inhibitors. hit rate 0.028% among 370,000. AID 624246, 2012. Transcriptional regulator ERG (Homo sapiens), P11308; active means well fitted inhibition curve with a large enough effect in the polarisation, with a control signal flat; inconclusive means small, poorly fitted or top-dose-only effect, or effect the other way, or a change in a side signal; inactive means no such curve, though single readings can be large or run the other way; the % refers to the polarisation;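 further: polarization taken with two DNA probes labelled with fluorescein and Texas red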
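His-tagged ERG Ets domain (1 uM in the protein solution; 300mM KCl, 50mM Tris-HCl, 1mM EDTA, 1mM DTT, pH 7.5) received compound, then a probe mix of 5 nM fluorescein-DNA and 100nM Texas-615-DNA. Fluorescence polarization was read for both dyes.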
D1 PAM: Potentiators of Human D1 Dopamine Receptor: qHTS; D(1A) dopamine receptor (Homo sapiens), P21728; HEK293 TREx D1 cells, calcium flux, dopamine EC20 potentiation; potentiation, % at 10 µM; hit rate 0.036% among 360,000; in the data active means potentiation above about 30%
D1 ag: Allosteric Agonists of the Human D1 Dopamine Receptor: qHTS. hit rate 1% among 360,000. D(1A) dopamine receptor (Homo sapiens), P21728. activation, % at 2 µM. HEK293 T-REx D1 cells, calcium flux, agonist mode. AID 504660, 2011; in the data active means activation above about 30%
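Tetracycline-induced HEK293 TREx D1 cells, force-coupled to calcium signalling, were dye-loaded with a no-wash calcium kit. Compound was pin-added after a 10 s baseline. Fluorescence was read kinetically at 1 cycle/s for 180 s, with calcium rises flagged as agonism.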
DRD3 antagonist: qHTS of D3 Dopamine Receptor Antagonist: qHTS. AID 652054, 2013. max response, negative = inhibition, %. hit rate 2.5% among 360,000. D3R cells, DiscoveRx beta-arrestin luminescence, antagonist mode; stronger effect = lower value; in the data active means max response below about -50%; inconclusive means no clear call, values can overlap the other calls
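Cells plated overnight at 1500 cells/well, then exposed to library compounds with dopamine controls for 90 minutes at 37 degrees C. DiscoveRx reagent added for 30–60 minutes at room temperature; luminescence read, quantitative HTS format.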
Of the large screens only hits and unclear results are named; the others gave an inactive call.

CSC1=NC2(CC(c3ccccc3)Oc3cc(O)ccc32)CC(C)(C)N1 (stereo not drawn)	D1 ag 167
CCOC(=O)c1sc(=S)n(-c2ccccc2)c1C	none
CCOC(=O)C1CCN(C(=O)Cn2c(=O)oc3cc(S(=O)(=O)N4CCCC4)ccc32)CC1	none
O=S(=O)(Nc1ccccc1O)c1cccc2cccnc12	D1 antagonist -35
CCSc1ncc(Cl)c(C(=O)Nc2ccccc2)n1	none
COc1cc(/C=N/O)cc(Br)c1OC	none
CCOc1nc2ccccc2nc1NS(=O)(=O)c1ccc(Cl)cc1	none
CCOc1ccccc1CNC(=O)c1cc2oc3ccccc3c2n1CC	D1 antagonist -43
O=C(O)CCN1C(=O)C2C3c4ccccc4C(c4ccccc43)[C@@H]2C1=O (stereo partly drawn)	D1 antagonist -31.1
O=C(c1ccc(Cl)cc1)N1CCCCC(Cl)C1=O (stereo not drawn)	none
CC(=O)Nc1ccccc1OCc1cc(=O)n2c3c(sc2n1)CCCC3	D3 ag 60 (no result: DRD3 antagonist)
COc1cccc(NC(=O)C2CCCN2C(=O)Nc2cccc(F)c2)c1 (stereo not drawn)	none
Cc1ccccc1NC(=O)c1ccc(CN2CC(=O)N3CCCCC3C2=O)cc1 (stereo not drawn)	D1 antagonist -37
Cc1cccc(NC(=O)C2CCCN(c3nc4ccccc4s3)C2)c1C (stereo not drawn)	none (no result: DRD3 antagonist)
COCCSc1nc2c(c(=O)[nH]c(=O)n2C)n1CCCc1ccccc1	none
Cc1sc2ncn(CC(=O)Nc3ccc(F)cc3Cl)c(=O)c2c1S(=O)(=O)N1CCN(c2ncccn2)CC1	none (no result: DRD3 antagonist)
O=C(O)c1ccc2c3c(cccc13)C(=O)N(c1ccccc1)C2=O	none
OCC1(CC2CCCCO2)CCN(Cc2nc3ccccc3[nH]2)CC1 (stereo not drawn)	none
O=C1CN(C(=O)c2cccs2)c2ccccc2N1	none
O=C(Cn1nnc2ccccc2c1=O)NC1CCCCC1	D1 antagonist -43
Cc1ccccc1N(C(=O)CCC(=O)Nc1ccccn1)C(C(=O)NC(C)C)c1ccc(O)cc1 (stereo not drawn)	none
Cc1ccc(S(=O)(=O)N(C)C[C@@H]2Oc3ncc(Br)cc3C(=O)N([C@H](C)CO)C[C@H]2C)cc1	none (no result: D1 antagonist, ERG Ets-DNA blk, D1 PAM, D1 ag)
O=c1oc2ccccc2cc1-c1ccc(O)cc1O	D1 antagonist -31
CCCCc1ccc(NS(=O)(=O)c2cc3c4c(c2)CC(=O)N4CCC3)cc1	none (no result: DRD3 antagonist)
COCCC(=O)N1CCC(Oc2ccc(C(=O)NCCCC3CCCC3)cc2)CC1	none
CCc1nnc(NC(=O)Cc2ccc(S(=O)(=O)N3CCCCC3)cc2)s1	D1 antagonist -32 (no result: D1 PAM)
COc1ccc(CC(=O)Nc2ccc(F)c(Cl)c2)cc1S(=O)(=O)N1CCOCC1	D1 antagonist -35
CCOC(=O)C1(C)CCN1C(=O)c1ccc(OC)cc1OC (stereo not drawn)	none (no result: D1 antagonist, ERG Ets-DNA blk, D1 PAM, D1 ag)
CCCOc1ccc(C(=O)NNC(=S)NC(=O)c2ccco2)cc1	D1 antagonist -33.5, D1 ag 185.7
CCOC(=O)c1c(-c2ccccc2)csc1NC(=O)c1ccc(S(=O)(=O)N2CC(C)OC(C)C2)cc1 (stereo not drawn)	none
CCc1ccc(-c2cc(C(=O)N/N=C/c3ccccn3)[nH]n2)cc1	none
NC(=O)c1c(NC(=O)c2c(F)cccc2F)sc2c1CCN(Cc1ccccc1)C2	D1 ag 155
COc1ccc(SCCN2CC[C@@H](O)CCC2=O)cc1	D1 antagonist -57.8
O=C(Nc1ccccc1)c1sc(N2CCOCC2)nc1-c1ccccc1	none
CC1=C(C(=O)N2CCc3ccccc32)C2(CCC(C)CC2)OC1=O (stereo not drawn)	D1 antagonist -78
Cc1nn(CC(=O)NC2CCS(=O)(=O)C2)c(C)c1[N+](=O)[O-] (stereo not drawn)	none (no result: D1 antagonist, D1 PAM, D1 ag)
COc1ccc(C(=O)N(C)CCCC2CCCC2)cc1OC1CCN(C(C)C)CC1	D1 antagonist -46.7
O=C(NC(=S)N1CCCC1)c1ccc(Cl)cc1Cl	none
COc1ccc(/C=C2\SC(=O)N(CCC(=O)N3CCCCC3)C2=O)cc1OC	none
C=CCSC1=N/C(=C\c2cccnc2)C(=O)N1c1ccc(OC)cc1	D1 antagonist -53.7 (no result: ERG Ets-DNA blk)
O=C(NC1CCCCC1)N1CCN(CCc2ccccc2)CC1	DRD3 antagonist -61.4
S=C(NCCc1c[nH]c2ccccc12)NC1CCCC1	D1 antagonist -39
Cc1c(NC(=O)Nc2ccc(Cl)c(Cl)c2)sc(=S)n1C	DRD3 antagonist -73 (no result: D1 antagonist, D1 PAM, D1 ag)
COc1ccccc1N1CCN(CCCCN2C(=O)C3CCCN3C2=O)CC1 (stereo not drawn)	DRD3 antagonist -87 (no result: D1 antagonist, D1 PAM, D1 ag)
Cc1ccc(NC(=O)CSc2nc(=O)n3cc(C)ccc3n2)c(C)c1	D1 antagonist -35
Cc1nc2ncnn2c(C)c1Cc1ccccc1Cl	DRD3 antagonist -82 (no result: D1 PAM)
O=C(NCCc1ccc(Cl)cc1Cl)c1cncc(Br)c1	D1 antagonist -38
O=C(c1ccccc1)N1CCN(C(=O)c2ccccc2)C1c1ccccc1	DRD3 antagonist -51
CC(CN1CCCCC1)OC(=O)c1cccc(F)c1 (stereo not drawn)	DRD3 antagonist -51
O=C(CN1CCN(S(=O)(=O)c2ccc(Br)cc2)CC1)N/N=C/c1ccc(Cl)c([N+](=O)[O-])c1	DRD3 antagonist -70
CCN(CC)C(=O)CS(=O)(=O)CC(=O)Nc1cc(OCCOC)c(Cl)cc1Cl	D1 antagonist -54.8
COc1cccc(NC(=O)c2nc(S(C)(=O)=O)ncc2Cl)c1	DRD3 antagonist -109
N#CCc1ccc(NC(=O)c2ccc(CN3CCc4ccccc4C3)cc2)cc1	DRD3 antagonist -53.3
COc1ccc(NC(=O)CCS(=O)(=O)c2ccc(Br)s2)cc1	D1 antagonist -37.4
COc1ccc(C2SCCN2S(=O)(=O)c2ccc(NC(C)=O)cc2)cc1OC (stereo not drawn)	none
Cc1ccc2c(CNCc3cccc(Cl)c3)c(C(=O)O)n(Cc3ccc(F)cc3Cl)c2c1	none (no result: DRD3 antagonist)

High-throughput results deposited in PubChem by National Center for Advancing Translational Sciences (NCATS).
